Laboratory results as given in PubChem BioAssay AID651610 (Broad Institute, 2012).
Where “and” joins values, the source holds several entries; their conditions need not be identical. Equal entries are not always repeated. In all, about 360,000 compounds went through this assay and about 3,900 (1.1%) were called active. This excerpt belongs to a sample that is enriched for actives. Values without a mark were called inactive.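 Rule for the calls: active = mean replicate inhibition score of at least 50 and every replicate individually at or above 50; inconclusive = only one of the two criteria met; inactive = mean below 50 and not all replicates reaching 50.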

Experiment: inhibitors of HIV-1 Env-driven cell-cell fusion, primary screen, HeLa-JRFL effector, CEM21 target cells, luciferase (AID 651610);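 note: 0% = plate neutral controls and 100% = maraviroc near 300 nM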
Details: active compounds read high; at 12.3 µM unless noted

Row | Structure (SMILES) | inhibition
1 | CS(=O)(=O)N1CCC2CCNC2C1 (stereo not given) | -7.16%
2 | CCCCCCCCCCCCn1ccc(=N)cc1 | 69% (active)
3 | O=C(O)[C@H]1[C@H](CO)[C@H]2Cn3c(ccc(-c4ccccc4F)c3=O)[C@@H]1N2C(=O)c1cccnc1 | -4.52% [at 16.7 µM]
4 | CCC(C)(O)C(=O)OC1C(=O)OC2CC3C(C)=CC(=O)C(O)C3(C)C3C4(O)OCC23C1C(C)C4O (stereo not given) | 75.7% (active)
5 | CCOC(=O)[C@@H]1[C@@H]2NC(=O)N[C@@]1(C)Oc1ccccc12 | -2.84% [at 16.7 µM] and -0.731% [at 16.7 µM]
6 | CC(C)(C)c1ccc(CN2C(=O)CN=C(c3ccccc3)c3ccccc32)cc1 | 86.8% (active)
7 | C[C@H](CO)N1C[C@H](C)[C@H](CN(C)C(=O)Oc2ccc3ccccc3c2)OCc2cnnn2CCCC1=O | -15.9% [at 16.7 µM]
8 | Cc1cc(N2CCNC[C@@H]2C)ccc1N1CC[C@H](O)C1 | 0.23%
9 | CC(=O)C1(O)CCC2C3CCC4=C(Cl)C(=O)CCC4(C)C3CCC21C (stereo not given) | 16.9%
10 | O=C(O)[C@@H]1[C@@H](CO)[C@@H]2Cn3c(ccc(-c4ccccc4F)c3=O)[C@H]1N2C(=O)c1cccnc1 | 1.12% [at 16.7 µM]
11 | O=S(=O)(c1ccccc1)N1CCC2CCNC2C1 (stereo not given) | -11.9%
12 | O=C1CC(=O)N(Cc2ccccc2)C(=O)N1CCCCCCN1C(=O)CC(=O)N(Cc2ccccc2)C1=O | -2.61%
13 | O=C(c1ccccc1)C(O)(CN1CCCCC1)c1ccccc1 (stereo not given) | 8.44%
14 | C[C@@H]1CN([C@H](C)CO)C(=O)CCCn2cc(nn2)CO[C@@H]1CN(C)C(=O)Oc1cccc2ccccc12 | 0.664% [at 16.7 µM]
15 | COC(=O)C[C@@H]1CC[C@@H]2NC[C@@H](O)COC[C@H]2O1 | -11.9% [at 16.7 µM]
